Test results taken from PubChem BioAssay.
The source made the active and inactive calls.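 How the source made its calls, unless noted: active means inhibition of the reporter signal at or above 50%; inactive means inhibition below 50%.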

How the values were obtained:
[1] = inhibitors of TNFa-induced NFkB p65 translocation, primary screen, imaging, HUVEC, MLSMR starter and 10KST1 sets (AID 438;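 active means inhibition above 20% together with a positive visual image hit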;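 further: compound added about 3h40 before a 20 min TNFalpha stimulation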;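 on inhibition: signal is the nuclear over cytoplasmic p65 intensity ratio per well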); settings: HUVEC TNFa-induced p65 nuclear translocation; cell count: measured here: nuclei count (cytotoxicity indicator), at 2.08 µM; inhibition: at 2 µM, stronger effect = higher value, 0% TNFa-plus-vehicle, 100% no-TNFa wells
[2] = inhibitors of mutant huntingtin aggregation, primary screen, imaging, exon1htt(103Q)mCFP cells, high-content imaging (AID 483;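 active means visual image review flags a hit and inhibition of aggregation exceeds 20%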;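 further: compound exposure lasted 3 days before fixation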;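 on nuclei count: percent of the per-plate median nuclei count of sample wells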); settings: exon1htt(103Q)mCFP cell line, aggregate imaging, at 2 µM; inhibition of aggregation: stronger effect = higher value; nuclei count: measured here: cell count, toxicity
[3] = inhibitors of E-selectin induction by TNFa, primary screen, imaging, HUVEC, immunofluorescence, MLSMR starter and 10KST1 sets (AID 487;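 active means visually confirmed hit in the image check and inhibition above 20%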;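 on inhibition: signal is fraction of cell area covered by stained E-selectin grains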;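 on nuclei count: 100% = median nuclei count of all wells on the same plate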); settings: HUVEC TNFalpha-induced E-selectin immunofluorescence imaging, at 2 µM; inhibition: stronger effect = higher value; nuclei count: measured here: cell number, toxicity
[4] = target: Voltage-gated potassium channel subunit beta-2 (Rattus norvegicus) (UniProt P62483); assay: KvBeta enzyme negative modulators, primary screen, biochemical, NADPH fluorescence (AID 622;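 active means fluorescence slope higher than the sample average by over 3 SD, cut at about -0.22 in these data, passing the limit was not always enough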;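 further: slope of raw intensity against log time taken from 70 to 1610 s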); settings: recombinant KvBeta, 4-cyanobenzaldehyde reduction, at 10 µM, stronger effect = higher value
Sequence of Voltage-gated potassium channel subunit beta-2 (Rattus norvegicus) (P62483 whole entry, looked up): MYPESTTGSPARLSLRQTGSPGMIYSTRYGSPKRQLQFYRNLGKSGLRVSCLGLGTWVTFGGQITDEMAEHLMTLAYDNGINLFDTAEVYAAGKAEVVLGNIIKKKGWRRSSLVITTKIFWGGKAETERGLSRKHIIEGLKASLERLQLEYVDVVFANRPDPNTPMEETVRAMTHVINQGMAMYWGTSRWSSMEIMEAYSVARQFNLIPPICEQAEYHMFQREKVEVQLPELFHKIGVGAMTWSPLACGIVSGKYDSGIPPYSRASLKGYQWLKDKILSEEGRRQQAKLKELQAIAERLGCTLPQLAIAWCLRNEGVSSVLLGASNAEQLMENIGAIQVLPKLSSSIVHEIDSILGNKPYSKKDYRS

[5] = target: Voltage-gated potassium channel subunit beta-2 (Rattus norvegicus) (UniProt P62483); assay: KvBeta positive modulators, primary screen, biochemical, NADPH fluorescence (AID 623;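 active means NADPH fluorescence slope more negative than the mean of all samples by about 3 SD, 99.7% confidence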;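 further: fluorescence intensity change per second fitted from 20 to 320 s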); settings: Recombinant KvBeta, NADPH fluorescence decrease slope, 10 min; at 10 µM; stronger effect = lower value
[6] = target: Alpha-2C adrenergic receptor (Homo sapiens) (UniProt P18825); assay: modulators of alpha2C/GIRK thallium flux, primary screen, cell-based, HEK293 alpha2C/GIRK1/2 (AID 624;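 active means fluorescence slope after compound addition differing from the mean of all screened samples at 99.7% confidence, in either direction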;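 further: slope of fluorescence ratio to pre-addition baseline per second over 15 to 24 s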); settings: thallium flux BTC fluorescence, at 10 µM, actives lie on both sides
Sequence of Alpha-2C adrenergic receptor (Homo sapiens) (P18825 whole entry, looked up): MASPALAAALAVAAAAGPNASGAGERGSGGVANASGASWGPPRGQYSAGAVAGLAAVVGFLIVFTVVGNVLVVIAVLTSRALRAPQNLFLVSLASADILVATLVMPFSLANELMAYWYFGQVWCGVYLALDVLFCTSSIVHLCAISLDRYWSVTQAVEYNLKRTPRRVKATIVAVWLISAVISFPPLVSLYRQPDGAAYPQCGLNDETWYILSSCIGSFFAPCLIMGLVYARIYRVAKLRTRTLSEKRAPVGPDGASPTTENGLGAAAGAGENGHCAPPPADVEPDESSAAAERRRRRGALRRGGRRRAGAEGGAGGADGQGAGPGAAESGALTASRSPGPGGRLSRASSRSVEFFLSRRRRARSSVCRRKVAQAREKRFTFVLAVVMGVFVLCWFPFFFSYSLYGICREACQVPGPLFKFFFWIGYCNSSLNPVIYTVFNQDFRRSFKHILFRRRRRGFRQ

[7] = inhibitors of Sendai virus-induced IRF3 signaling, primary screen, TLR/RLR signaling modifier project, cell-based, Sendai virus stimulus, luciferase, 10K MLSCN set (AID 602276;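 active means inhibition at or above 50% at 10 µM; inactive means inhibition below 50%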;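 further: firefly luciferase from ISG56 promoter only with Renilla not read in this screen; 0% = Sendai virus plus DMSO and 100% = medium plus DMSO without virus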); settings: HEK293 RL24 IRF3 luciferase reporter, at 10 µM, stronger effect = higher value
[8] = inhibitors of poly I:C-induced TLR3 signaling, primary screen, cell-based, poly I:C stimulus, luciferase, 10K MLSCN set (AID 602277); settings: HEK293-TLR3 RL24 IRF3 luciferase reporter, at 10 µM, stronger effect = higher value

Row | Structure (SMILES) | cell count [1] | inhibition [1] | inhibition of aggregation [2] | nuclei count [2] | inhibition [3] | nuclei count [3] | fluorescence slope [4] | NADPH fluorescence slope [5] | slope [6] | inhibition [7] | inhibition [8]
1 | Cc1cc(C)n(CCc2nc(-c3cccs3)cs2)n1 | 587 | -10.1% (inactive) | -5.8% (inactive) | 98.6% | -52.1% (inactive) | 112% | -0.603 (inactive) | -5.2e-07 (inactive) | 0.00641 (inactive) | -6.14% (inactive) | -42.1% (inactive)
2 | O=C(Nc1cccc(C(F)(F)F)c1)c1ccco1 | 580 | -5.4% (inactive) | 4.3% (inactive) | 113% | -33.8% (inactive) | 99.3% | -0.617 (inactive) | -5.6e-05 (inactive) | 0.00406 (inactive) | -7.21% (inactive) | -42.6% (inactive)
3 | Cc1noc(C)c1CSc1nc2ccccc2s1 | 588 | -2.3% (inactive) | -7.7% (inactive) | 113% | -4.7% (inactive) | 102% | -0.515 (inactive) | 2.9e-05 (inactive) | 0.00595 (inactive) | 4.37% (inactive) | -21.8% (inactive)
4 | O=c1c2cc(Cl)ccc2[nH]c(=S)n1Cc1ccco1 | 439 | 5.3% (inactive) | 13.5% (inactive) | 89.7% | -36.1% (inactive) | 102% | -0.597 (inactive) | -4.8e-05 (inactive) | 0.00334 (inactive) | 9.24% (inactive) | 20.2% (inactive)
5 | c1ccc(CCNc2ccc3nncn3n2)cc1 | 593 | 5.8% (inactive) | -3.1% (inactive) | 106% | -9.2% (inactive) | 121% | -0.501 (inactive) | -2.4e-05 (inactive) | 0.00573 (inactive) | 6.01% (inactive) | 12.8% (inactive)
6 | CC(C)CC1NC(=O)N(CC(=O)N2CCN(S(=O)(=O)c3ccc(Cl)cc3)CC2)C1=O (centres undefined) | 716 | 4% (inactive) | 11.8% (inactive) | 93% | -35.6% (inactive) | 76.3% | -0.416 (inactive) | 4.2e-06 (inactive) | 0.00417 (inactive) | 15.2% (inactive) | -5.28% (inactive)
7 | Cc1ccc2c(Cl)cc(Cl)c(OCc3c(C)noc3C)c2n1 | 731 | -1.2% (inactive) | -13.6% (inactive) | 97.3% | -164% (inactive) | 142% | -0.604 (inactive) | 2.6e-05 (inactive) | 0.00543 (inactive) | -17% (inactive) | -0.677% (inactive)
8 | Cc1ccc2cc(CN(Cc3ccc(F)cc3)Cc3nnnn3C3CCCC3)c(=O)[nH]c2c1 | 702 | -10.8% (inactive) | -13.3% (inactive) | 103% | -40.7% (inactive) | 98.8% | -0.311 (inactive) | -4.1e-05 (inactive) | 0.00514 (inactive) | 10.6% (inactive) | 13.8% (inactive)
9 | N#Cc1cnc(SCCc2ccccc2)nc1N | 630 | -13.1% (inactive) | -5.2% (inactive) | 93.9% | -14.8% (inactive) | 108% | -0.291 (inactive) | -5.5e-05 (inactive) | 0.00492 (inactive) | -34% (inactive) | -61.8% (inactive)
10 | Cc1ccc(-n2ncc3c(=O)n(CC(=O)N4CCCc5ccccc54)cnc32)cc1C | 227 | -2.8% (inactive) | 10.4% (inactive) | 93.3% | 9.3% (inactive) | 87.8% | -0.346 (inactive) | -6.2e-05 (inactive) | 0.00504 (inactive) | -13.9% (inactive) | -13.7% (inactive)
11 | NCc1cccc(-n2cccn2)c1 | 680 | -8.9% (inactive) | 1.2% (inactive) | 96.4% | -25.7% (inactive) | 115% | -0.622 (inactive) | 4.5e-06 (inactive) | 0.00555 (inactive) | -6.32% (inactive) | 6.04% (inactive)
12 | COc1ccc(OC)c(NC(=O)CCNS(=O)(=O)c2cccs2)c1 | 662 | 7.1% (inactive) | 5.1% (inactive) | 81.4% | -74.4% (inactive) | 91.1% | -0.533 (inactive) | 3.3e-05 (inactive) | 0.00666 (inactive) | 14.1% (inactive) | 24.2% (inactive)
13 | C=CCN=C1SCC(=O)N1S(=O)(=O)c1ccc(C)cc1 | 342 | -0.2% (inactive) | 3.3% (inactive) | 91.1% | -135% (inactive) | 124% | -0.364 (inactive) | -6.1e-05 (inactive) | 0.00404 (inactive) | 5.91% (inactive) | 11.1% (inactive)
14 | COc1cccc(NC(=O)NC2(C(F)(F)F)Oc3ccccc3O2)c1 | 684 | -12.7% (inactive) | 0% (inactive) | 105% | -125% (inactive) | 120% | -0.476 (inactive) | -0.000362 (inactive) | 0.00501 (inactive) | 12.9% (inactive) | 24.9% (inactive)
